The results in this text go back to ChEMBL document CHEMBL3988442, “University of Dundee, Small-Polar-MMV Screening Library” (2021).

Hit rate of the full screen: of about 69,000 compounds, about 1,000 (1.4%) showed an effect of 50% or more. The sample holds strong results, similar compounds and a random draw of the others, so the mix is not that of the screen.

This assay concerns Leishmania donovani. Description: Leishmania intramacrophage assay. The format is functional, organism-based. Details: scale not given: in the data most compounds retested in dose-response had high values.

For the compound `CC(Cn1cccn1)NCc1cnc(N2CCCC2)nc1` (configuration not stated), the “Percent Effect” value (30.3 µM, […]) is on record as 6.002%.
Same read-out and setting: for `O=C(O)C(F)(F)F.O=C(O)C(F)(F)F.c1coc(CN2CCCn3c(CN4CCOCC4)nnc3C2)c1` the value was 2.025%.
For `O=c1ccc(-c2cccs2)nn1CN1CCN(c2ccccn2)CC1`, the “Percent Effect” value (30.3 µM, […]) worked out at 5.805%.
Consider `CCNS(=O)(=O)c1cccc(CSC)c1`, for which, for the setting “30.3 µM, […]”, the “Percent Effect” value stood at 64.35%.
The same measure, in the same setting: for `CSCc1cccc(S(=O)(=O)NCCO)c1` the value was 7.47%; for `CCN(CC)CCNS(=O)(=O)c1cccc(CSC)c1`, -28.14%.
With `O=C(NCc1ccccn1)NC1CCOc2ccccc21` (configuration not stated), the “Percent Effect” value (30 µM, 30.03 µM) amounted to 24.88%.
As to `Cc1cc(CN(C)C(=O)c2ccc(F)cc2F)no1`, the “Percent Effect” value (30.3 µM, […]) was -6.199%.
Take `Cc1ccc(CN2CCCC(c3cnccn3)C2)s1` (configuration not stated): the “Percent Effect” value (30.3 µM, […]) is 27.06%.
Still for that read-out and setting: for `Cc1ccc(CN2CCOC(c3cnccn3)C2)s1` (configuration not stated) the value was 57.91%; for `Cc1ccc(CN2CCC(c3cnccn3)CC2)s1`, 12.08%; for `COc1ccc(CNC(C)c2ccc(Cl)c(Cl)c2)c(OC)c1OC` (configuration not stated), 55.53%.
For `COc1ccc(CNC(C)c2cccc(Cl)c2)c(OC)c1OC` (configuration not stated), the “Percent Effect” value (30 µM, 30.03 µM) is listed as 25.49%.
For `COc1ccc(CNC(C)c2ccc(Cl)cc2)c(OC)c1OC` (configuration not stated), the “Percent Effect” value (30.3 µM, […]) was determined as 11.12%.
In the case of `CCOC(=O)N1CCN(c2nc(CCN)nc3sc(C)c(C)c23)CC1`, for the setting “30.3 µM, […]”, the “Percent Effect” value amounted to 81.77%.
With `Cc1sc2nc(CCN)nc(N3CCN(S(C)(=O)=O)CC3)c2c1C`, for the setting “30.3 µM, […]”, the “Percent Effect” value was -0.9568%.
With `Cc1sc2nc(C(F)(F)F)nc(N3CCN(C)CC3)c2c1C`, under “30.3 µM, […]”, the “Percent Effect” value is 9.999%.
On to `Cc1sc2nc(CCN)nc(N3CC(N4CCCCC4)C3)c2c1C`, for which the “Percent Effect” value (30.3 µM, […]) worked out at 85.94%.
Same read-out and setting: the figure for `Cc1sc2nc(CCN)nc(N3CCS(=O)(=O)CC3)c2c1C` is 0.7518%.
For the compound `Cc1sc2nc(CCN)nc(N3CCC(N4CCCC4)CC3)c2c1C`, the “Percent Effect” value (30.3 µM, […]) came to 27.1%.
Same read-out and setting: for `Cc1ccc(NC(=O)N2CCOC(C)(c3cnn(C)c3)C2)c(C)c1` (configuration not stated) the value was 12.13%.
The same measure, in the same setting: for `Cc1nn(C)c(C)c1S(=O)(=O)N(C)Cc1nn(C)c(Cl)c1Cl` the value was 1.519%.
As for `Cc1cn2c(n1)CCC(NC(=O)c1oc(Br)cc1C)C2` (configuration not stated), the “Percent Effect” value (30 µM) worked out at 33.37%.
Turning to `N#Cc1ccc(N2CC3(CCN(c4nccs4)C3)C2)nc1.O=CO.O=CO`, the “Percent Effect” value (30.3 µM, […]) stood at 9.16%.
As to `CCN1CC2(CCN(CCOc3ccc(F)cc3)CC2)CC1=O`, for the setting “30.3 µM, […]”, the “Percent Effect” value is reported as 52.2%.
As to `CCN1CC2(CCC1=O)CCN(CCOc1ccc(F)cc1)CC2`, the “Percent Effect” value (30.3 µM, […]) turned out to be 19.57%.
As for `O=C1CC2(CCCC2)CN1CCOc1ccc(F)cc1`, the “Percent Effect” value (30.3 µM, […]) was found to be 12.36%.
`Cn1cc(C(=O)OC2CN(c3nc4c(C(F)(F)F)cccc4s3)C2)nn1`: the “Percent Effect” value (30.3 µM, […]) is listed as 15.05%.
As for `Cc1ccc(C(=O)NCC(O)CN2CCCC2=O)cc1Cl` (configuration not stated), the “Percent Effect” value (30.3 µM, […]) was -2.277%.
Take `Cc1csc(CCNC(=O)C2CCCN(C3CCOCC3)C2)n1` (configuration not stated): the “Percent Effect” value (30.3 µM, […]) is reported as -3.021%.
Still for that read-out and setting: for `O=C(NCCc1c[nH]cn1)C1CCCN(C2CCOCC2)C1` (configuration not stated) the value was -4.763%; for `Cn1c(CCNC(=O)C2CCCN(C3CCOCC3)C2)n[nH]c1=O` (configuration not stated), 60.82%; for `CC(C)c1nc(CN(C)C(=O)C2CC(=O)N(Cc3ccncc3)C2)cs1` (configuration not stated), 1.333%.
As to `Cn1ccnc1CN1CCC2(CC1)CC(NC(=O)c1ccccn1)CO2.O=C(O)C(F)(F)F` (configuration not stated), the “Percent Effect” value (30 µM, 30.03 µM) is recorded as 2.919%.
`O=C(NC1COC2(CCN(Cc3ccccn3)CC2)C1)c1ccccn1.O=C(O)C(F)(F)F` (configuration not stated): the “Percent Effect” value (30 µM, 30.03 µM) is on record as 99.23%.
Turning to `Cc1nc(C(=O)N(C)C)nn1-c1ccccc1C(C)C`, where the note is “30.3 µM, […]”, the “Percent Effect” value turned out to be 17.02%.
Regarding `CCN1CC2(CC1=O)CN(Cc1cnn(C)c1)CCN(C(C)=O)C2.O=C(O)C(F)(F)F` (configuration not stated), where the note is “30 µM, 30.03 µM”, the “Percent Effect” value is listed as 8.348%.
The same measure, in the same setting: the figure for `O=C(NCCc1ccccc1)C1CCC(Cn2cnnn2)CC1` (configuration not stated) is 4.824%.
In the case of `COCC(=O)N1CCN(S(=O)(=O)c2cccs2)[C@H]2CS(=O)(=O)C[C@H]21`, for the setting “30.3 µM, […]”, the “Percent Effect” value is -6.326%.
On the same count and under the same terms, for `COCC(=O)N1CCN(S(=O)(=O)c2ccccc2)[C@H]2CS(=O)(=O)C[C@H]21` the value was 50.92%; for `CCC(=O)N1CCN(S(=O)(=O)c2cccc(F)c2)[C@H]2CS(=O)(=O)C[C@H]21`, 19.41%.
As to `CS(=O)(=O)CC(=O)N1C[C@@H]2COC[C@]2(c2nnc(C3CC3)o2)C1`, the “Percent Effect” value (30 µM, 30.03 µM) was determined as 6.501%.
Regarding `COc1cccc2c1ccn2CCC(=O)Nc1c2c(nn1C)CSC2`, the “Percent Effect” value (30.3 µM, […]) is given as -9.12%.
The same measure, in the same setting: for `CCN(CC)C(=O)CS(=O)(=O)c1cc(OC)c(OC)cc1C` the value was -79.93%; for `N#Cc1c(F)cccc1N1CCC(C(=O)Nc2nccs2)CC1`, 8.432%; for `N#Cc1c(F)cccc1N1CCCC(C(=O)Nc2nncs2)C1` (configuration not stated), 39.68%.
For the compound `N#Cc1c(F)cccc1N1CCN(C(=O)Nc2nncs2)CC1`, the “Percent Effect” value (30.3 µM, […]) turned out to be 50.08%.
